Several values for one entry are separate records, joined by “and”; a condition that tells them apart may be missing. Equal entries are not always repeated. Activity calls are given as the source filed them. Unless noted, the rule behind the calls is not given here.
Assays:
[1] = compound effects on lung adenocarcinoma cell viability – A549, calcein-AM fluorescence, 48 h, basal, profiling panel (AID 1162); conditions: higher = more signal; note: test concentration not given here
[2] = compound effects on differentiated 3T3-L1 adipocyte viability – cell-based, 3T3-L1 adipocytes, calcein-AM fluorescence, 48 h, basal, profiling panel (AID 1163); conditions: 3T3-L1 adipocytes viability, higher = more signal; note: test concentration not given here
[3] = compound effects on hepatocellular carcinoma cell viability – HepG2, calcein-AM fluorescence, 48 h, basal, profiling panel (AID 1164); conditions: higher = more signal; note: test concentration not given here
[4] = compound effects on multiple myeloma cell viability – MM1S, calcein-AM fluorescence, 48 h, basal, profiling panel (AID 1165); conditions: higher = more signal; note: test concentration not given here
[5] = calcein-AM signal in unstimulated myeloma cells – cell-based, calcein-AM fluorescence, 48 h, PK04 Diversity Set, profiling panel (AID 1166); conditions: RPMI8226 myeloma viability, higher = more signal;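 note: cells grown under basal conditions without added stimulus; test concentration not given here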
[6] = JC-1 mitochondrial signal, unstimulated HepG2 cells – cell-based, JC-1 fluorescence, 24 h, 100 nL compound, profiling panel (AID 1167); conditions: HepG2 mitochondrial potential, higher = more signal; note: test concentration not given here
[7] = JC-1 mitochondrial signal, unstimulated adipocytes – cell-based, JC-1 fluorescence, 3T3-L1 adipocytes, 24 h, 100 nL compound, profiling panel (AID 1168); conditions: JC-1 mitochondrial fluorescence, higher = more signal, called active from +8 up or from −8 down; note: test concentration not given here
[8] = JC-1 mitochondrial signal, unstimulated myeloma cells – cell-based, JC-1 fluorescence, RPMI8226, 24 h, 100 nL compound, profiling panel (AID 1169); conditions: JC-1 mitochondrial potential fluorescence, higher = more signal; note: test concentration not given here
[9] = JC-1 mitochondrial signal, unstimulated MM1S myeloma – cell-based, JC-1 fluorescence, 24 h, 100 nL compound, profiling panel (AID 1170); conditions: MM1S mitochondrial potential, higher = more signal; note: test concentration not given here
[10] = resazurin metabolic signal in A549 cells – cell-based, resazurin fluorescence, 24 h, PK04 Diversity Set, profiling panel (AID 1171); conditions: A549 viability, higher = more signal, called active from +8 up or from −8 down; note: test concentration not given here
[11] = resazurin metabolic signal in HepG2 cells – cell-based, resazurin fluorescence, 24 h, PK04 Diversity Set, profiling panel (AID 1172); conditions: HepG2 viability, higher = more signal; note: test concentration not given here
[12] = budding yeast growth changes without added modifier – OD600, strain BY4716, 24 h, basal condition, primary screen (AID 1173); conditions: S. cerevisiae BY4716 growth, OD600, 24 h; higher = more signal, called active from +8 up or from −8 down
[13] = viability profiling in MM1S myeloma cells – cell-based, resazurin fluorescence, basal, 24 h, PK04 Diversity Set, profiling panel (AID 1174); conditions: higher = more signal, called active from +8 up or from −8 down; note: test concentration not given here
[14] = biological target: Dihydroorotate dehydrogenase (quinone), mitochondrial (Plasmodium falciparum (isolate 3D7)) (UniProt Q08210); assay: inhibition of P. falciparum DHODH – biochemical, C-terminal His tag, absorbance 600 nm, primary screen (AID 1175); conditions: PfDHODH enzyme, DCIP absorbance 600 nm; higher = more signal, called active from +8 up or from −8 down;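 note: recombinant parasite enzyme with a five histidine tag at its C terminus; test concentration not given here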
Sequence of Dihydroorotate dehydrogenase (quinone), mitochondrial (Plasmodium falciparum (isolate 3D7)) (Q08210 whole entry, looked up): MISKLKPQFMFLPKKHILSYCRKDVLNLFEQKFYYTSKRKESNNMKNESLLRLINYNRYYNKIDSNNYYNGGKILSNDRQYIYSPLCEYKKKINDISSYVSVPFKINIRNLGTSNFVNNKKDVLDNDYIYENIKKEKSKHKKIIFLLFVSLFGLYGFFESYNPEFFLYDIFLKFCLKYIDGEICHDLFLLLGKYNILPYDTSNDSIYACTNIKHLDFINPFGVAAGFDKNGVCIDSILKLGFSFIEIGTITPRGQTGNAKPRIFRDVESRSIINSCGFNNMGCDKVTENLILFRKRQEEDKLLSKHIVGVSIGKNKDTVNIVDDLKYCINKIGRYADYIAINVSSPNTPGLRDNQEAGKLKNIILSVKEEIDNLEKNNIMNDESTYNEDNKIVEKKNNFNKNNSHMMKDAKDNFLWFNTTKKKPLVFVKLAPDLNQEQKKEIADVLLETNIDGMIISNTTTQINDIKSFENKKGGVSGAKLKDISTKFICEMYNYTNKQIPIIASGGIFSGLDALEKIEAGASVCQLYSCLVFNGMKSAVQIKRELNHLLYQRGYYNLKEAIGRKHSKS

[15] = inhibition of PAO1 biofilm formation – strain PAO1, LB-PBS medium, absorbance 600 nm, primary screen (AID 1176); note: test concentration not given here; conditions: P. aeruginosa PAO1 growth/biofilm, A600, 12 h; higher = more signal
[16] = growth modulation of vineyard yeast isolate – strain RM11-1a, OD600, basal, 24 h, primary screen (AID 1177);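 note: cultures grown under basal conditions with no added stressor; test concentration not given here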; conditions: S. cerevisiae RM11-1a growth, OD600, 24 h; higher = more signal, called active from +8 up or from −8 down
[17] = growth of efflux-deficient E. coli DRC39 – strain DRC39, OD650, 24 h, E. coli filamentation inducers, primary screen (AID 1178);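 note: growth measured as culture turbidity by optical density at 650 nm; test concentration not given here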; conditions: E. coli DRC39 acrAB, higher = more signal, called active from +8 up or from −8 down
[18] = growth of efflux-deficient E. coli DRC39 – strain DRC39, OD650, 48 h, E. coli filamentation inducers, primary screen (AID 1179);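 note: screen aims at cell division blockers that make cells filament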; conditions: E. coli DRC39 delta-acrAB growth, higher = more signal, called active from +8 up or from −8 down
[19] = viability profiling in RPMI8226 myeloma cells – cell-based, resazurin fluorescence, basal, 24 h, PK04 Diversity Set, profiling panel (AID 1180); conditions: higher = more signal;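 note: RPMI8826 multiple myeloma cell line at 5000 cells per well; test concentration not given here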
[20] = biological target: E3 ubiquitin-protein ligase XIAP (Homo sapiens) (UniProt P98170); assay: small molecules binding XIAP protein – biophysical, small-molecule microarray, fluorescence 635 nm, primary screen (AID 1181); conditions: higher = more signal;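 note: score merges 667 nm emission and signal to noise over triplicate slides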
Sequence of E3 ubiquitin-protein ligase XIAP (Homo sapiens) (P98170 whole entry, looked up): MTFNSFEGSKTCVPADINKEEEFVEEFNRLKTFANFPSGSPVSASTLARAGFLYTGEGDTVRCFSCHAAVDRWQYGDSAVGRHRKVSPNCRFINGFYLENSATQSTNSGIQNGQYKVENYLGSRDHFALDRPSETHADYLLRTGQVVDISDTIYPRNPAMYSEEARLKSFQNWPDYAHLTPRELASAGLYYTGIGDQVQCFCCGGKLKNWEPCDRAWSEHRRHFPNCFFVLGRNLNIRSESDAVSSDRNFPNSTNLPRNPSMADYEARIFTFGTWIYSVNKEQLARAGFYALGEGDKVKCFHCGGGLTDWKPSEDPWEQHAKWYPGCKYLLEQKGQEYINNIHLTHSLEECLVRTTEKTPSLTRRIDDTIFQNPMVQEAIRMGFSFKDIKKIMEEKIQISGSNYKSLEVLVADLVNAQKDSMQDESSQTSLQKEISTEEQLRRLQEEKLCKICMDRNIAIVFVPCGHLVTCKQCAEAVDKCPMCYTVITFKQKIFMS

Structure (SMILES) | z-score [1] | z-score [2] | z-score [3] | z-score [4] | z-score [5] | z-score [6] | z-score [7] | z-score [8] | z-score [9] | z-score [10] | z-score [11] | z-score [12] | z-score [13] | composite z-score [14] | z-score [15] | z-score [16] | z-score [17] | z-score [18] | z-score [19] | composite z-score [20]
C[N+](C)(C)CCCCCCNC(=O)[C@@H]1C[C@@H]2C(=O)N[C@@H](CCCC[N+](C)(C)C)C(=O)N2[C@@H]1c1ccc(O)cc1 | 0.602 and 0.107 | -0.266 and -0.25 | 0.284 and -0.812 | 0.814 and -0.514 | -0.587 and 0.392 | -0.367 and -1.19 | 0.608 (inactive) and 0.109 (inactive) | -0.7 and 0.534 | -0.778 and -0.749 | 0.527 (inactive) and 0.818 (inactive) | 0.104 and 0.822 | 0.292 (inactive) and 0.384 (inactive) | 0.436 (inactive) and 0.422 (inactive) | -0.792 (inactive) and -0.983 (inactive) | -0.462 (inactive) and 0.0499 (inactive) | 1.06 (inactive) and 1.11 (inactive) | 0.52 (inactive) and -0.04 (inactive) | 0.801 (inactive) and -0.431 (inactive) | 0.608 and -0.287 | -0.277 and -0.227
C=C[C@H](C)[C@@H](O)c1ccc(OCCO)cc1 | 0.235 and -0.066 | 0.101 and -0.192 | -0.211 and 0.619 | 0.529 and -0.301 | -0.528 and 0.864 | -0.368 and 0.814 | 0.428 (inactive) and 0.45 (inactive) | -0.961 and 0.99 | 0.976 and -0.205 | 0.0233 (inactive) and -0.361 (inactive) | 0.0272 and -0.227 | -1.41 (inactive) and -2.08 (inactive) | -0.246 (inactive) and -0.5 (inactive) | 0.14 (inactive) and -0.263 (inactive) | 0.684 (inactive) and 0.486 (inactive) | -0.371 (inactive) and 0.526 (inactive) | -0.748 (inactive) and 0.371 (inactive) | -0.902 (inactive) and 0.418 (inactive) | 0.0577 and -0.603 | 0.074 and 0.18
C[C@@H](ON=C1[C@H]2CCn3c(=O)n(-c4ccccc4)c(=O)n3[C@H]2[C@H](O)[C@@H]2O[C@H]12)c1cn([C@H](CO)Cc2ccccc2)nn1 | 0.158 | -0.002 | 0.567 | -0.463 | -0.259 | -0.998 | 0.31 (inactive) | -0.334 | -0.00977 | -0.847 (inactive) | -1.08 | 0.394 (inactive) | -1.42 (inactive) | -0.469 (inactive) | -0.525 (inactive) | 0.122 (inactive) | 0.777 (inactive) | 1.12 (inactive) | -1.65 | -0.0208
C=CCN(C(=O)C(c1cccs1)N(C(=O)/C=C\C(=O)O)C(C)(C)CO)C(C)(C)C (stereo not given) | 0.923 and 0.435 | 0.373 and 0.179 | 1.24 and 1.74 | 0.151 and 1.58 | -0.161 and 0.234 | 1.04 and 1.38 | 0.19 (inactive) and 0.713 (inactive) | -0.82 and 0.0107 | 0.0872 and 0.0595 | -0.465 (inactive) and -0.596 (inactive) | -0.432 and -0.115 | -1.64 (inactive) and -0.838 (inactive) | 0.626 (inactive) and 0.391 (inactive) | -0.98 (inactive) and -0.499 (inactive) | 0.454 (inactive) and -0.0837 (inactive) | -1.86 (inactive) and -1.72 (inactive) | 1.97 (inactive) and 0.291 (inactive) | 2.07 (inactive) and 0.946 (inactive) | 0.356 and 0.366 | -0.0669 and 0.0153
COC(=O)C1=C(C)N(Cc2ccccc2)[C@]23O[C@](C(=O)OC)(C(=O)N2[C@@H]1c1ccccc1)[C@H]1CCCC(=O)[C@H]13 | 0.144 and -0.51 | 0.474 and 0.827 | -0.336 and -0.818 | -3.25 and -1.15 | -1.18 and -0.337 | 0.662 and 0.827 | 1.33 (inactive) and 0.966 (inactive) | -0.736 and 0.0334 | 0.291 and -0.342 | 0.207 (inactive) and -0.277 (inactive) | -0.483 and -0.852 | -2.15 (inactive) and -0.0243 (inactive) | 0.167 (inactive) and 0.867 (inactive) | 0.149 (inactive) and -3.24 (inactive) | 0.39 (inactive) and -0.692 (inactive) | -0.186 (inactive) and -0.402 (inactive) | -0.321 (inactive) and -1.18 (inactive) | -0.204 (inactive) and -1.38 (inactive) | -0.327 and -0.466 | 0.0548 and -0.16
C[C@@H](c1ccccc1)N1C(=O)[C@H]2[C@H]3[C@H](O)[C@H](O)CC(=O)[C@@H]3CC[C@H]2C1=O | 0.0128 | 0.762 | 1.15 | 0.288 | -1.17 | 0.921 | 2.42 (inactive) | -0.438 | 1.65 | -0.1 (inactive) | -0.7 | -1.05 (inactive) | 0.295 (inactive) | -1.59 (inactive) | 0.377 (inactive) | -2.9 (inactive) | -0.579 (inactive) | -0.954 (inactive) | -0.62 | -0.163

— PubChem BioAssay
